# The other results are listed elsewhere or left out. Unmarked numbers belong to inactive results. No rule for the calls is given here.
# Test: signal-interfering artefacts in bead proximity readout – biochemical, AlphaScreen, HTS, counter-screen, dose response (AID 1259373)
# Conditions: AlphaScreen optical interference counterscreen, cell-free
smiles,measurement,value
CCOC(=O)C1C2NC(=S)N(CC)C1(C)Oc1ccc(Cl)cc12 (stereo unspecified),IC50,> 8.6 µM
